USP28 inh = inhibitors of human USP28 deubiquitinase. inhibition, % at 25 µM. purified USP28, Ub-rhodamine cleavage fluorescence, 30 min. Ubiquitin carboxyl-terminal hydrolase 28 (Homo sapiens), Q96RU2. actives 3% (n = 47,000)
USP8 block = inhibitors of human USP8 deubiquitinase; Ubiquitin carboxyl-terminal hydrolase 8 (Homo sapiens), P40818; actives 4.2% (n = 47,000); purified USP8, Ub-rhodamine cleavage fluorescence, 30 min; inhibition, % at 20 µM
USP10 inh = inhibitors of human USP10 deubiquitinase | purified USP10, Ub-rhodamine fluorescence, 60 min | Ubiquitin carboxyl-terminal hydrolase 10 (Homo sapiens), Q14694 | actives 1.1% (n = 47,000) | inhibition, % at 20 µM
USP30 block = inhibitors of human USP30 deubiquitinase | Ubiquitin carboxyl-terminal hydrolase 30 (Homo sapiens), Q70CQ3 | purified USP30, Ub-rhodamine cleavage fluorescence | inhibition, % at 25 µM | actives 5.3% (n = 47,000) | AID 1645860, 2021
USP7 inh = inhibitors of human USP7 deubiquitinase; Ubiquitin carboxyl-terminal hydrolase 7 (Homo sapiens), Q93009; purified USP7, Ub-rhodamine cleavage fluorescence; inhibition, % at 20 µM; actives 0.3% (n = 47,000); AID 1645854, 2021
USP17 inh = inhibitors of human USP17 deubiquitinase; Ubiquitin carboxyl-terminal hydrolase 17-like protein 5 (Homo sapiens), A8MUK1; purified USP17, Ub-rhodamine cleavage fluorescence, 3 h; inhibition, % at 50 µM; actives 6.5% (n = 47,000)
Target sequence (A8MUK1 whole entry, looked up): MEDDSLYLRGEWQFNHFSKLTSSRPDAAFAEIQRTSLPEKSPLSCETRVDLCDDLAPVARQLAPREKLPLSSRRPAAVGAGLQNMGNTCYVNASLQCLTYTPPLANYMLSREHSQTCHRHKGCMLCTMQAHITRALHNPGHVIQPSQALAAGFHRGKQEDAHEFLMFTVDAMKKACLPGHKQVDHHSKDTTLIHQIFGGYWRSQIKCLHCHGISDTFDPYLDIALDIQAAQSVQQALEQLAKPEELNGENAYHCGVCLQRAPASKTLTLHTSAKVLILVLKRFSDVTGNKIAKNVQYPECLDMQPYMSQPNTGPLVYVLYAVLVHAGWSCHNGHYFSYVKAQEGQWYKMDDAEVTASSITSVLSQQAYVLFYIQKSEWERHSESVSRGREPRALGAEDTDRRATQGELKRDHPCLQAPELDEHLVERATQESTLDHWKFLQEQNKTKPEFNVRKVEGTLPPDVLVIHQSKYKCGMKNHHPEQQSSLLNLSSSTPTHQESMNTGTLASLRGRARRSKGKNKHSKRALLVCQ
An asterisk follows results filed as active. In the library only some 13% were active in any assay of this set; here they are far more common. No stated cut-off is given here; in the data, active means inhibition above about 30%; inactive means the rest.

What do the screens show for `N#Cc1ccc(Cn2c(CN3CCOCC3)nc3ccccc3c2=O)cc1`?
USP28 inh: 11; USP8 block: 8; USP10 inh: 0; USP30 block: 3; USP7 inh: -11; USP17 inh: 5

What do the screens show for `O=C(c1ccc(Cn2c(=O)[nH]c3ccccc3c2=O)cc1)N1CCN(Cc2ccc3c(c2)OCO3)CC1`?
USP28 inh: 18; USP8 block: 9; USP10 inh: 4; USP30 block: 25; USP7 inh: 6; USP17 inh: 33*

Results for Cc1cccc(CCNC(=O)CCc2nnc3n(CCc4ccccc4)c(=O)c4ccccc4n23)c1 ?
USP28 inh: 2; USP8 block: 3; USP10 inh: 5; USP30 block: 39*; USP7 inh: 0; USP17 inh: 22

How did CN(C)c1nc2cc(C(=O)N3CCCC3)sc2n1-c1ccccc1 do in these assays?
USP28 inh: 4; USP8 block: 57*; USP10 inh: -6; USP30 block: 5; USP7 inh: 0; USP17 inh: 12

Results for O=C(NC(Cc1ccccc1)c1nc2ccccc2[nH]1)C1CCC1 (centres undefined) ?
USP28 inh: 12; USP8 block: 63*; USP10 inh: -1; USP30 block: 11; USP7 inh: 1; USP17 inh: 17

How did COc1cccc(CNC(=O)CN2C(=O)[C@@H]3CCCN3c3ncccc32)c1 do in these assays?
USP28 inh: 0; USP8 block: 15; USP10 inh: -4; USP30 block: -14; USP7 inh: 2; USP17 inh: 11

Results for Cc1ccc(NC(=O)CCS(=O)(=O)c2ccc3c(c2)OCC(=O)N3)cc1Cl ?
USP28 inh: 11; USP8 block: -13; USP10 inh: -1; USP30 block: -16; USP7 inh: 3; USP17 inh: -4

Results for Cn1c2ccc(F)cc2c2ncn(Cc3ccc4c(c3)OCO4)c(=O)c21 ?
USP28 inh: 15; USP8 block: 32*; USP10 inh: 4; USP30 block: 28; USP7 inh: 6; USP17 inh: 27

Results for Cc1ccc(NC(=O)c2ccc3nn(CC(=O)Nc4ccc(C)cc4C)c(=O)n3c2)cc1 ?
USP28 inh: -19; USP8 block: 53*; USP10 inh: 3; USP30 block: -50; USP7 inh: 11; USP17 inh: -18

What do the screens show for `O=C(Cn1ccnc1)NC1(c2ccc(F)cc2)CCCC1`?
USP28 inh: 2; USP8 block: 3; USP10 inh: 2; USP30 block: 5; USP7 inh: 3; USP17 inh: 6

What do the screens show for `O=C(Nc1cccc(S(=O)(=O)NC2=NCCC2)c1)c1cc(-c2ccccc2)n[nH]1`?
USP28 inh: 42*; USP8 block: 4; USP10 inh: 1; USP30 block: 37*; USP7 inh: -2; USP17 inh: 39*

Results for Cc1onc(-c2ccccc2)c1CNC(=O)C1CCN(c2nccc(C(F)(F)F)n2)CC1 ?
USP8 block: 0; USP10 inh: 10; USP7 inh: -3; USP17 inh: 76*

Results for O=c1c(Nc2cccc(F)c2)nc2ccncc2n1Cc1ccccc1 ?
USP28 inh: -3; USP8 block: -5; USP10 inh: -2; USP30 block: 24; USP7 inh: 4; USP17 inh: 67*

Results for COc1cccc(-c2cncc(C3CCCN(C(=O)c4ccn[nH]4)C3)n2)c1 (centres undefined) ?
USP28 inh: -7; USP8 block: 0; USP10 inh: 0; USP30 block: 5; USP7 inh: -5; USP17 inh: -13

What do the screens show for `Cc1cccc(C(=O)N2CC(C(=O)NC3CCCC3)C3(CCOCC3)C2)c1` (centres undefined)?
USP28 inh: 10; USP8 block: 14; USP10 inh: -2; USP30 block: 17; USP7 inh: 5; USP17 inh: 5

Results for O=C(NCc1ccc2c(c1)OCO2)c1cn(-c2cc(N3CCOCC3)ncn2)cn1 ?
USP28 inh: -18; USP8 block: -15; USP10 inh: -8; USP30 block: -25; USP7 inh: 0; USP17 inh: 12

What do the screens show for `COc1ccccc1CNC(=O)CCC(=O)Nc1ccc2nc(N3CCC(C)CC3)cc(C)c2c1`?
USP28 inh: 5; USP8 block: 17; USP10 inh: -4; USP30 block: -12; USP7 inh: -5; USP17 inh: 32*

What do the screens show for `O=[N+]([O-])c1ccc2nc(/C=C/c3cc4ccccc4nc3N3CCOCC3)sc2c1`?
USP28 inh: -30; USP8 block: -34; USP10 inh: -7; USP30 block: -85; USP7 inh: -5; USP17 inh: 3

What do the screens show for `Cn1cc(CCNC(=O)NCc2ccccc2)c2cccnc21`?
USP28 inh: 15; USP8 block: 13; USP10 inh: 1; USP30 block: 24; USP7 inh: 2; USP17 inh: 7

How did O=S1(=O)N[C@H]2CCN(Cc3ccccc3F)CC[C@@H]2Oc2ccccc21 do in these assays?
USP28 inh: -9; USP8 block: -6; USP10 inh: -5; USP30 block: -27; USP7 inh: -3; USP17 inh: -13

What do the screens show for `Cc1ccc(NC(=O)Cn2cc(S(=O)(=O)N3CCCCC3)ccc2=O)cc1`?
USP28 inh: 20; USP8 block: 13; USP10 inh: 6; USP30 block: 44*; USP7 inh: 7; USP17 inh: 12

How did CC(C)[C@H](NC(=O)[C@H](Cc1ccccc1)n1c(=O)[nH]c2ccccc2c1=O)C(=O)NCC1CCC(C(=O)O)CC1 (some centres undefined) do in these assays?
USP28 inh: -9; USP8 block: -31; USP10 inh: 3; USP30 block: -1; USP7 inh: -7; USP17 inh: -10

What do the screens show for `C/C1=C/CC(O)/C=C/C(C)C(O)C(C)/C=C(\C)C(=O)c2c(O)c(C)cc3c2C(=O)C(Cl)=C(NC(=O)\C=C/C=C/C=C\C(C)C(O)CC1=O)C3=O` (centres undefined)?
USP28 inh: 0; USP8 block: -90; USP10 inh: -18; USP30 block: -98; USP7 inh: -56; USP17 inh: 74*

What do the screens show for `O=c1[nH]c(C2CCN(S(=O)(=O)c3ccccc3)CC2)nc2c1nnn2Cc1c(Cl)cccc1Cl`?
USP28 inh: 27; USP8 block: 16; USP10 inh: 32*; USP30 block: 39*; USP7 inh: 7; USP17 inh: 10

How did O=C(CS(=O)(=O)c1cccc(Cl)c1)Nc1cccc(C(F)(F)F)c1 do in these assays?
USP8 block: 8; USP10 inh: 7; USP7 inh: -12; USP17 inh: 3
